In PubChem BioAssay (Tox21):
Results filed as inconclusive are left out. The source made the active and inactive calls. Unless noted, the call rests on the fitted dose curve.

Key:
[1] = Nuclear factor erythroid 2-related factor 2/antioxidant responsive element (Nrf2/ARE) small molecule agonists: qHTS cell viability counter screen in human keratinocytes (AID 1919968; active means well fitted curve in the direction sought with a large enough effect in the repeat runs; an effect the other way counts as inactive or inconclusive; further: nearly all actives have a fitted effect of over 55% in size)
Method in brief: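 HaCaT ARE reporter line, 1,500 cells/well; 5 h settle, 37 C/5% CO2; cpd in DMSO pinned; 23 h exposure; CellTiter-Fluor, 1 h; fluorescence.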

[2] = Nuclear factor erythroid 2-related factor 2/antioxidant responsive element (Nrf2/ARE) small molecule agonists: luciferase reporter gene qHTS assay in human keratinocytes (AID 1919969); further: nearly all actives have a fitted effect of over 35% in size
[3] = biological target: Gonadotropin-releasing hormone receptor (Homo sapiens) (UniProt P30968); test: Human gonadotropin-releasing hormone receptor (GnRHR) small molecule agonists, calcium flux assay in GnRHR-HEK293 cells (AID 1920063); further: nearly all actives have a fitted effect of over 35% in size
Method in brief: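 GnRHR-HEK293, 1500 cells/well, 18 h 37 C/5% CO2; Ca dye 1 h 37 C; cpd pinned (DMSO), agonist mode; kinetic FL 480/540, 3 min, 1 s reads; 15 conc, n=3.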

[4] = biological target: KiSS-1 receptor (Homo sapiens) (UniProt Q969F8); test: Human kisspeptin (KISS1R) small molecule agonists, calcium flux assay in KISS1R-HEK293 cells (AID 1920064; active means well fitted curve in the direction sought with a large enough effect in the repeat runs; an effect the other way counts as inactive or inconclusive)
Method in brief: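 Stable human KISS1R HEK293 line; 18 h plating, 37 C/5% CO2; calcium dye 1 h 37 C; compound pin transfer; kinetic fluorescence Ex/Em 480/540, 3 min.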

[5] = G protein-coupled receptor (GPCR) small molecule agonists, calcium flux assay: HEK293 wild type cell line counter screen (AID 1920065)
Method in brief: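 Kinetic fluorescence at Ex/Em 480/540, recorded every second over 3 min, served as the read-out after compound addition. Each compound was tested at 15 concentrations in triplicate on cells pre-loaded with calcium dye for 1 h.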

[6] = p53 small molecule agonists, cell-based qHTS assay with human liver microsomes (AID 1963577)
Method in brief: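 Fluorescence of the beta-lactamase reporter in p53RE-bla cells, detected with LiveBLAzer substrate (2 h, room temperature, dark), served as the read-out after 16 h compound exposure at 37 C with human liver microsomes and NADPH, each 0.5 mg/mL final.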

[7] = p53 small molecule agonists, cell-based qHTS assay with rat liver microsomes (AID 1963578)
Method in brief: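 Cells carrying a p53 response element–beta-lactamase reporter were plated and rested 5 h, then dosed with compound in DMSO plus rat liver microsomes and NADPH, each at 0.5 mg/mL final. After 16 h at 37 C, LiveBLAzer substrate was added for 2 h.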

[8] = p53 small molecule agonists, cell-based qHTS assay with human liver microsomes: qHTS cell viability counter screen (AID 1963579); further: nearly all actives have a fitted effect of over 45% in size
Method in brief: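 Cytotoxicity counter screen: p53RE-bla, 4,000 cells/well; 5 h settle, 37 C/5% CO2; cpd + HLM 0.5 mg/mL + NADPH 0.5 mg/mL (final); 16 h, 37 C; CellTiter-Glo, 30 min RT, luminescence.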

[9] = p53 small molecule agonists, cell-based qHTS assay with rat liver microsomes: qHTS cell viability counter screen (AID 1963580); further: nearly all actives have a fitted effect of over 45% in size
Method in brief: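 HCT-116 p53RE-bla, 4,000 cells/well, 5 h pre-incubation; cpd + rat liver microsomes 0.5 mg/mL + NADPH 0.5 mg/mL (final); 16 h, 37 C; CellTiter-Glo, 30 min RT; luminescence.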

[10] = p53 small molecule agonists, cell-based qHTS assay (AID 1963582; active means well fitted activation curve with a large enough effect in the signal ratio in the repeat runs, not every such curve was filed as active; the % refers to the signal ratio)
Method in brief: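 Reporter line: p53RE-bla. Pre-incubation 5 h, 37 C, 5% CO2; compound (DMSO, pin tool) 16 h, 37 C; B/G FRET substrate 2 h RT; fluorescence intensity read.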

[11] = biological target: 5-hydroxytryptamine receptor 2A (Homo sapiens) (UniProt P28223); test: 5-hydroxytryptamine receptor 2A (HTR2A) small molecule antagonists, cell-based qHTS assay (AID 1963586); further: nearly all actives have a fitted effect of over 45% in size
Method in brief: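 Antagonist-mode intracellular calcium assay: DOI (4 nM) added after 5 min compound pre-incubation at room temperature to dye-loaded HTR2A-CHO cells. Fluorescence followed for 3 min, sampled every second.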

[12] = biological target: 5-hydroxytryptamine receptor 2A (Homo sapiens) (UniProt P28223); test: 5-hydroxytryptamine receptor 2A (HTR2A) small molecule agonists, cell-based qHTS assay (AID 1963587); further: nearly all actives have a fitted effect of over 30% in size
Method in brief: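 Kinetic calcium-flux fluorescence (2 min, 1 sec intervals) after compound addition in agonist mode. HTR2A-CHO cells were cultured 18 h, then dye-loaded 1 h at 37 C.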

[13] = biological target: Muscarinic acetylcholine receptor M1 (Homo sapiens) (UniProt P11229); test: Cholinergic receptor muscarinic 1 (CHRM1) small molecule antagonists, cell-based qHTS assay (AID 1963588); further: nearly all actives have a fitted effect of over 40% in size
Method in brief: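 CHRM1-CHO calcium-flux assay, antagonist mode. Cells were seeded 18 h, dye-loaded 1 h at 37 C and given compound for 5 min at RT, then acetylcholine was added at 50nM. FDSS fluorescence was read 3 min; 15 concentrations, three runs.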

[14] = cAMP Responsive Elements (CRE) small molecule agonists, cell-based qHTS assay (AID 1963590)
Method in brief: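 HEK 293T CRE-bla, 2,000 cells/well, 18 h preincubation 37 C/5% CO2; cpds (DMSO) pinned, 3 h; LiveBLAzer B/G FRET substrate, 2 h RT.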

[15] = cAMP Responsive Elements (CRE) small molecule antagonists, cell-based qHTS assay (AID 1963591; active means well fitted inhibition curve with a large enough effect in the signal ratio in the repeat runs, not every such curve was filed as active; the % refers to the signal ratio)
Method in brief: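 Beta-lactamase reporter read by FRET substrate (LiveBLAzer B/G) after 2 h at room temperature. CRE-bla HEK293T cells had received compound plus 0.25 uM (final) NKH477 for 3 h at 37 °C.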

[16] = biological target: Beta-2 adrenergic receptor (Homo sapiens) (UniProt P07550); test: Adrenergic beta2 receptor (ADRB2) small molecule antagonists, cell-based qHTS assay (AID 1963592); further: series mostly up to about 92 µM; nearly all actives have a fitted effect of over 50% in size
Method in brief: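 Cells (CHO, stable ADRB2 overexpression) incubated 18-20hr at 37C; compounds added from DMSO; agonist mix (1nM isoproterenol, 100uM IBMX, 25uM Ro-20-1724) added; 0.5hr RT; d2-cAMP and anti-cAMP-cryptate added; 1hr RT; 665/615 nm read.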

[17] = biological target: Beta-2 adrenergic receptor (Homo sapiens) (UniProt P07550); test: Adrenergic beta2 receptor (ADRB2) small molecule agonists, cell-based qHTS assay (AID 1963593);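 further: CHO cells stably overexpressing human ADRB2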
Method in brief: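 CHO cells stably over-expressing ADRB2 were plated overnight at 37C, then dosed with compounds plus a stimulation mix containing 100uM IBMX and 25uM Ro-20-1724 for 0.5hr at room temperature. cAMP was measured by HTRF competition, 1hr.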

[18] = biological target: D(2) dopamine receptor (Homo sapiens) (UniProt P14416); test: Dopamine D2 receptor (DRD2) small molecule agonists, cell-based qHTS assay (AID 1963594); further: nearly all actives have a fitted effect of over 35% in size
Method in brief: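 cAMP accumulation in DRD2-HEK293 cells measured by HTRF after 1 h detection; compounds added 10 min before NKH477 (200nM […]) forskolin-analogue stimulation, 30 min at room temperature, with Ro20-1724 present at 0.1 mM final.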

[19] = biological target: D(2) dopamine receptor (Homo sapiens) (UniProt P14416); test: Dopamine D2 receptor (DRD2) small molecule antagonists, cell-based qHTS assay (AID 1963595; active means well fitted inhibition curve with a large enough effect in the signal ratio in the repeat runs, with a control signal flat; the % refers to the signal ratio)
Method in brief: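 Readout: HTRF cAMP, cAMP-d2 competing with cellular cAMP for anti-cAMP cryptate, read after 1 h. Cells: DRD2-HEK293. Conditions: 0.1 mM Ro20-1724, 12 nM quinpirole, 200 nM NKH477, 30 min RT.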

[20] = p53 small molecule agonists, cell-based qHTS assay: qHTS cell viability counter screen (AID 1963581); further: nearly all actives have a fitted effect of over 45% in size
Method in brief: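 HCT-116 p53RE-bla cells, 4,000/well, plated 5 h before compound pin transfer; 16 h at 37 C; bla substrate 2 h RT; then CellTiter-Glo, 30 min RT, luminescence.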

Measured: Potency

Sequence of KiSS-1 receptor (Homo sapiens) (Q969F8 whole entry, looked up): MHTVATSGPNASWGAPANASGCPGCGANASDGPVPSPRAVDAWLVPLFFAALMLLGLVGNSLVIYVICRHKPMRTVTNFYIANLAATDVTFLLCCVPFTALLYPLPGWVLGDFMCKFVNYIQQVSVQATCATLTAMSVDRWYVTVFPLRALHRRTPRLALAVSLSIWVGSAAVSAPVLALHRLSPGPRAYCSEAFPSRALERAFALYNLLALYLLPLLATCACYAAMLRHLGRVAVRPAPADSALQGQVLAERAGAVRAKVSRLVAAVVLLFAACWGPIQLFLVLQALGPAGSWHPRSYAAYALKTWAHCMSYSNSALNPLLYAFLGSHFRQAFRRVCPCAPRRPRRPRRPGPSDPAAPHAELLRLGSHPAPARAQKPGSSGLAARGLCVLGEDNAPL
Sequence of Muscarinic acetylcholine receptor M1 (Homo sapiens) (P11229 whole entry, looked up): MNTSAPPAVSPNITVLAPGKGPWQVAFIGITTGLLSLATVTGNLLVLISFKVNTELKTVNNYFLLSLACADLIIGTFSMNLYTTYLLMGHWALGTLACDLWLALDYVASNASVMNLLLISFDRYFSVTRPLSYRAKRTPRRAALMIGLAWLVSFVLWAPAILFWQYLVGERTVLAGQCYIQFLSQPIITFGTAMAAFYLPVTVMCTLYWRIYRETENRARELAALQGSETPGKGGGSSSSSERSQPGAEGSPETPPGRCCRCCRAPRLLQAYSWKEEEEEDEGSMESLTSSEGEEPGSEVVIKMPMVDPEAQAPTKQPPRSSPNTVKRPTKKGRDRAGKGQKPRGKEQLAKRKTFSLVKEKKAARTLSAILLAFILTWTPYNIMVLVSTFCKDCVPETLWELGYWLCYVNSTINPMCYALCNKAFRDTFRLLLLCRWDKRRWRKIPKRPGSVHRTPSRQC
Sequence of Beta-2 adrenergic receptor (Homo sapiens) (P07550 whole entry, looked up): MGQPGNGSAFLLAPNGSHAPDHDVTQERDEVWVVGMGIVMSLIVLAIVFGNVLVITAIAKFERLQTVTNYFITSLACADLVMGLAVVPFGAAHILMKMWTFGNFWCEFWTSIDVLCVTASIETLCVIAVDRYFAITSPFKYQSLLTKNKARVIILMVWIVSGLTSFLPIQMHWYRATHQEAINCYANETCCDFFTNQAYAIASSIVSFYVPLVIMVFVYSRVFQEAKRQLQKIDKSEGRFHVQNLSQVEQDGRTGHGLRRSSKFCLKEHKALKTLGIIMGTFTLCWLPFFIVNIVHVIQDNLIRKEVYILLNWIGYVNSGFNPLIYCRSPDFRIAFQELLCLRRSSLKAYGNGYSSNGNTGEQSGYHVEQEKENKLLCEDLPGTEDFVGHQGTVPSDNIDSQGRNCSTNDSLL
Sequence of 5-hydroxytryptamine receptor 2A (Homo sapiens) (P28223 whole entry, looked up): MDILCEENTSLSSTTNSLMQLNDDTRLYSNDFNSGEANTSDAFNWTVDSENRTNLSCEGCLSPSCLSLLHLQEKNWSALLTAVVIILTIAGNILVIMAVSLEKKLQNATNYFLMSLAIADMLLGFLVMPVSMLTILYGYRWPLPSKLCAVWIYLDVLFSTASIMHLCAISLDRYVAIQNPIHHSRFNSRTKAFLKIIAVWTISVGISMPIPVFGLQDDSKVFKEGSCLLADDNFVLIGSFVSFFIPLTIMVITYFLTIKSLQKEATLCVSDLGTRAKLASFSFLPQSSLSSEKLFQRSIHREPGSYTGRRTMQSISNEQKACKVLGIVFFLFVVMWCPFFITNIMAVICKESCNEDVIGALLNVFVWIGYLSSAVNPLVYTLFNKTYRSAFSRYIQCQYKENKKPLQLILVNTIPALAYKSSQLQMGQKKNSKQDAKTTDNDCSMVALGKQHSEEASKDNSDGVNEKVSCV
Sequence of D(2) dopamine receptor (Homo sapiens) (P14416 whole entry, looked up): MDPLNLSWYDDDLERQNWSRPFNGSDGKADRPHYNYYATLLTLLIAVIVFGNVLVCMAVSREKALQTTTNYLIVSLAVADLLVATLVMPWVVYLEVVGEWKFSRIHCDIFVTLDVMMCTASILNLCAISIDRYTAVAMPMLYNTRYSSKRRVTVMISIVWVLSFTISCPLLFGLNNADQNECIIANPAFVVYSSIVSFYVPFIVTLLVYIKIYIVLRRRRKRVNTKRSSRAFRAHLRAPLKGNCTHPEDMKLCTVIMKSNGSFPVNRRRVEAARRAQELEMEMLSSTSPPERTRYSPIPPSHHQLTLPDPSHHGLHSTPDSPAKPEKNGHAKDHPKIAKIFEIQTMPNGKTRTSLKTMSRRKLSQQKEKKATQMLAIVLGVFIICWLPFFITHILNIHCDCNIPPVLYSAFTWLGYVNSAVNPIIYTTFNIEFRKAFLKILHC
Sequence of Gonadotropin-releasing hormone receptor (Homo sapiens) (P30968 whole entry, looked up): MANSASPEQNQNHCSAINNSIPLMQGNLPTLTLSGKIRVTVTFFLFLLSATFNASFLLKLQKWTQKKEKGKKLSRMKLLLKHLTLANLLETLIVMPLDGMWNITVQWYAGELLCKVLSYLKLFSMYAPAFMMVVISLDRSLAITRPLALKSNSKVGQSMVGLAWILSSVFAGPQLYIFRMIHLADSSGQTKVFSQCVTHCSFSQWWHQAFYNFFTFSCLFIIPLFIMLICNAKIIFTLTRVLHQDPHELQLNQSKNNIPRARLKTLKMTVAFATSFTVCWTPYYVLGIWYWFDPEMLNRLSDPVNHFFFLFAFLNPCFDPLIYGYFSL

c1ccc2n[nH]nc2c1
not listed: [20]
inactive: all other assays above

Cc1ccc(Cl)cc1
not listed: [10] | [11] | [18] | [19]
inactive: all other assays above

Nc1ccc(S(=O)(=O)Nc2cnc3ccccc3n2)cc1
not listed: [15] | [19] | [20]
inactive: all other assays above

CN(C)C=O
not listed: [10] | [11] | [12] | [13]
inactive: all other assays above

OC[C@H]1O[C@@H](Oc2ccc(O)cc2)[C@H](O)[C@@H](O)[C@@H]1O
not listed: [9]
inactive: all other assays above

Cc1ccccc1C(OCCN(C)C)c1ccccc1 (stereo not drawn)
not listed: [10] | [11] | [12] | [13] | [17] | [20]
inactive: all other assays above

CCC(O)OCCCOC (stereo not drawn)
not listed: [9] | [14] | [16]
inactive: all other assays above
